The values that follow come from PubChem BioAssay (NCATS).

Results filed as inconclusive are left out. Calls of active or inactive are those of the source. Calls follow the shape of the dose curve; as a rule, active = well fitted inhibition curve with a large enough effect; inconclusive = small, poorly fitted or top-dose-only effect; inactive = no such curve, though single readings can be large or run the other way.

One test in a line: qHTS Assay for Lipid Storage Modulators (AID 1519). Particulars: Drosophila S3 cells, BODIPY lipid droplet/cell ratio, laser cytometry; measured here: cell count channel max response; cells loaded with oleic acid. A digest of the protocol: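 Cells seeded at 5,000 per well were treated with compounds over a concentration series and loaded with oleic acid (400 uM, as added). Lipid droplet fluorescence (488 nm excitation, 500-530 nm channel) was read by laser-scanning cytometry and normalized to 20 uM Triacsin C.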
(In general: In qHTS, concentration-response curves come from the screen itself.)
`COc1cccc(-c2ccc3ncnc(NC4CCNCC4)c3c2)c1`: the max response was -3.29%.

In the case of `COc1cccc(-c2cc(NCc3cccs3)ncn2)c1`, the max response was determined as 10.6%.

In the case of `Cn1c(=O)c(-c2cc(F)cc(F)c2)nc2cnc(Oc3ccccc3)nc21`, the max response came out at 21.4%.

`CNc1nc(-c2ccccc2Cl)nc2ccccc12`: the max response was -3.59%.

As for `O=C(O)C1CCN(c2ncnc3ccc(-c4ccccc4C(F)(F)F)cc23)CC1`, the max response stood at 14.4%.

Regarding `CC(=O)NCCNc1nc(-c2ccccc2Cl)nc2ccccc12`, the max response was found to be 11.5%.

Turning to `CN(C)c1ccc(-c2cncnc2NCc2cccs2)cc1`, the max response is 4.82%.

With `O=c1c(-c2ccc(F)cc2)nc2cnc(N3CCOCC3)nc2n1C[C@H]1CCCO1`, the max response stood at 16.8%.

Turning to `Cc1cccc(CNc2ncncc2-c2cccc(C#N)c2)c1`, the max response is 9.06%.

As for `COc1ccc(Oc2ncc3nc(-c4ccc(OC)cc4)c(=O)n(Cc4cccs4)c3n2)cc1`, the max response is 13.2%.

Take `Cc1cccc(CNc2ncncc2-c2ccc3c(c2)OCO3)c1`: the max response worked out at 7.25%.

Regarding `N#CCCn1c(=O)cnc2cnc(N3CCOCC3)nc21`, the max response came out at 18.1%.

As for `COc1ncc2nc(-c3cccs3)c(=O)n(-c3ccccc3)c2n1`, the max response is -0.0529%.

Turning to `COc1ccc2[nH]cc(CCNc3cc(-c4ccccc4C(F)(F)F)ncn3)c2c1`, the max response is -3.31%.

With `Cc1nc2cnc(Oc3cccc(Cl)c3)nc2n(CCC#N)c1=O`, the max response worked out at 19.7%.

`COc1ncc2ncc(=O)n(C)c2n1`: the max response came out at 14.9%.

Turning to `c1ccc2c(-n3ccnc3)nc(-c3ccoc3)nc2c1`, the max response stood at 10.7%.

Take `COc1cccc(-c2nccc(-n3ccnc3)n2)c1`: the max response is 4.96%.

`CN(C)c1ccc(-c2cc(-n3ccnc3)ncn2)cc1`: the max response is 11.3%.

Staying with this test, now noted: Drosophila S3 cells, BODIPY lipid droplet/cell ratio, laser cytometry; measured here: lipid channel max response; cells loaded with oleic acid.
On to `Clc1ccccc1-c1nccc(-n2ccnc2)n1`, for which the max response stood at 13%.

For `Cc1cccc(CNc2ccnc(-c3ccoc3)n2)c1`, the max response came to 4.61%.

Regarding `c1nc(NC2CCNCC2)c2cc(-c3ccc4c(c3)OCO4)ccc2n1`, the max response worked out at 6.41%.

On to `O=c1c(-c2ccccc2)nc2cnc(Oc3ccccc3)nc2n1Cc1cccs1`, for which the max response was 12.8%.

Turning to `COc1ccc(-n2c(=O)c(-c3cn(C)c4ccccc34)nc3cnc(OC)nc32)cc1`, the max response is -9.54%.

`CN(C)c1ncc2ncc(=O)n(CCC#N)c2n1`: the max response came to 29.8%.

For `COc1ccccc1CNc1ncncc1-c1ccoc1`, the max response is 5.8%.

On to `COc1ncc2ncc(=O)n(Cc3cccs3)c2n1`, for which the max response was 19.6%.

With `FC(F)(F)c1ccccc1-c1cc(N2CCNCC2)ncn1`, the max response worked out at 24.8%.

In the case of `CC(=O)NCCNc1nc(-c2ccccc2C(F)(F)F)nc2ccccc12`, the max response came out at 23%.

For `COc1ccccc1CNc1ccnc(-c2ccoc2)n1`, the max response was 2.83%.

As for `Cc1ccccc1-c1cncnc1Nc1ccc(F)cc1`, the max response is 2.59%.

In the case of `CN(Cc1ccco1)c1cc(-c2ccccc2Cl)ncn1`, the max response was 5.54%.

`COc1ccc(-n2c(=O)cnc3cnc(Oc4ccccc4)nc32)cc1`: the max response is 6.57%.

In the case of `COc1ncc2nc(-c3cccc(C#N)c3)c(=O)n(CCC#N)c2n1`, the max response came out at 20.3%.

Turning to `CN(Cc1ccco1)c1ncnc2ccc(-c3cccc(C#N)c3)cc12`, the max response amounted to 2.39%.

Turning to `c1ccc(CNc2ccnc(-c3ccoc3)n2)cc1`, the max response was determined as 15%.

Take `COc1ncc2nc(-c3cc(F)cc(F)c3)c(=O)n(CCC#N)c2n1`: the max response was found to be 25.6%.

For the molecule `Cc1nc2cnc(Nc3ccccc3)nc2n(C)c1=O`, the max response was 2.52%.

Take `COc1ccc(-n2c(=O)c(C)nc3cnc(Oc4ccccc4)nc32)cc1`: the max response stood at 20.5%.

With `COc1ccccc1CCn1c(=O)c(-c2cc(F)cc(F)c2)nc2cncnc21`, the max response worked out at 2.22%.

Turning to `COc1cccc(-c2ccc3ncnc(NC4CCNCC4)c3c2)c1`, the max response was 2.37%.

For the molecule `COc1cccc(-c2cc(NCc3cccs3)ncn2)c1`, the max response came to 25%.

In the case of `Cn1c(=O)c(-c2cc(F)cc(F)c2)nc2cnc(Oc3ccccc3)nc21`, the max response came to 16.5%.

With `CNc1nc(-c2ccccc2Cl)nc2ccccc12`, the max response is -2.38%.

Consider `O=C(O)C1CCN(c2ncnc3ccc(-c4ccccc4C(F)(F)F)cc23)CC1`, for which the max response amounted to 20.7%.

For `CC(=O)NCCNc1nc(-c2ccccc2Cl)nc2ccccc12`, the max response was 20.7%.

On to `CN(C)c1ccc(-c2cncnc2NCc2cccs2)cc1`, for which the max response was determined as 15.4%.

In the case of `O=c1c(-c2ccc(F)cc2)nc2cnc(N3CCOCC3)nc2n1C[C@H]1CCCO1`, the max response was -2.6%.

On to `Cc1cccc(CNc2ncncc2-c2cccc(C#N)c2)c1`, for which the max response amounted to 15.9%.

In the case of `COc1ccc(Oc2ncc3nc(-c4ccc(OC)cc4)c(=O)n(Cc4cccs4)c3n2)cc1`, the max response worked out at 21.9%.

On to `Cc1cccc(CNc2ncncc2-c2ccc3c(c2)OCO3)c1`, for which the max response is 23.1%.

As for `N#CCCn1c(=O)cnc2cnc(N3CCOCC3)nc21`, the max response is 23.1%.

On to `COc1ncc2nc(-c3cccs3)c(=O)n(-c3ccccc3)c2n1`, for which the max response is -2.75%.

In the case of `COc1ccc2[nH]cc(CCNc3cc(-c4ccccc4C(F)(F)F)ncn3)c2c1`, the max response stood at 0.275%.

For `Cc1nc2cnc(Oc3cccc(Cl)c3)nc2n(CCC#N)c1=O`, the max response stood at 26.1%.

`COc1ncc2ncc(=O)n(C)c2n1`: the max response amounted to 24.1%.

As for `c1ccc2c(-n3ccnc3)nc(-c3ccoc3)nc2c1`, the max response is 22.4%.

With `COc1cccc(-c2nccc(-n3ccnc3)n2)c1`, the max response is 13.1%.

As to `CN(C)c1ccc(-c2cc(-n3ccnc3)ncn2)cc1`, the max response turned out to be 23%.

Another test in a line: Primary qHTS for small molecule stabilizers of the endoplasmic reticulum resident proteome: Secreted ER Calcium Modulated Protein (SERCaMP) assay (AID 1508630). Also: % is scaled to controls: 0 for no effect and ±100 for the full control effect. The following applies: SH-SY5Y GLuc-SERCaMP (Gaussia luciferase released on ER calcium loss) secretion, thapsigargin, luminescence; series mostly up to 38.4 µM. The method, boiled down:
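The SH-SY5Y reporter protocol was run at 3 concentrations up to 38.3 uM (primary) or 11 concentrations (follow-up): 16 h compound, 100 nM thapsigargin for 4 h, then extracellular luciferase luminescence.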
For the molecule `Clc1ccccc1-c1nccc(-n2ccnc2)n1`, the Potency entry is “inactive”.

Take `Cc1cccc(CNc2ccnc(-c3ccoc3)n2)c1`: the Potency entry was “inactive”.

In the case of `c1nc(NC2CCNCC2)c2cc(-c3ccc4c(c3)OCO4)ccc2n1`, the Potency result is “inactive”.

As for `O=c1c(-c2ccccc2)nc2cnc(Oc3ccccc3)nc2n1Cc1cccs1`, the Potency result was “inactive”.

For the molecule `COc1ccc(-n2c(=O)c(-c3cn(C)c4ccccc34)nc3cnc(OC)nc32)cc1`, the Potency result is “inactive”.

Consider `CN(C)c1ncc2ncc(=O)n(CCC#N)c2n1`, for which the Potency result was “inactive”.

`COc1ccccc1CNc1ncncc1-c1ccoc1`: the Potency entry is “inactive”.

On to `COc1ncc2ncc(=O)n(Cc3cccs3)c2n1`, for which the Potency result was “inactive”.

Regarding `FC(F)(F)c1ccccc1-c1cc(N2CCNCC2)ncn1`, the Potency result is “inactive”.

As to `CC(=O)NCCNc1nc(-c2ccccc2C(F)(F)F)nc2ccccc12`, the Potency result is “inactive”.

Regarding `COc1ccccc1CNc1ccnc(-c2ccoc2)n1`, the Potency entry is “inactive”.

Consider `Cc1ccccc1-c1cncnc1Nc1ccc(F)cc1`, for which the Potency entry was “inactive”.

Take `CN(Cc1ccco1)c1cc(-c2ccccc2Cl)ncn1`: the Potency entry was “inactive”.

For `COc1ccc(-n2c(=O)cnc3cnc(Oc4ccccc4)nc32)cc1`, the Potency result was “inactive”.

Take `COc1ncc2nc(-c3cccc(C#N)c3)c(=O)n(CCC#N)c2n1`: the Potency entry is “inactive”.

Consider `CN(Cc1ccco1)c1ncnc2ccc(-c3cccc(C#N)c3)cc12`, for which the Potency result was “inactive”.

`c1ccc(CNc2ccnc(-c3ccoc3)n2)cc1`: the Potency entry was “inactive”.

On to `COc1ncc2nc(-c3cc(F)cc(F)c3)c(=O)n(CCC#N)c2n1`, for which the Potency result is “inactive”.

For `Cc1nc2cnc(Nc3ccccc3)nc2n(C)c1=O`, the Potency entry was “inactive”.

On to `COc1ccc(-n2c(=O)c(C)nc3cnc(Oc4ccccc4)nc32)cc1`, for which the Potency result was “inactive”.

For the molecule `COc1ccccc1CCn1c(=O)c(-c2cc(F)cc(F)c2)nc2cncnc21`, the Potency result is “inactive”.

On to `COc1cccc(-c2ccc3ncnc(NC4CCNCC4)c3c2)c1`, for which the Potency result was “inactive”.

For `COc1cccc(-c2cc(NCc3cccs3)ncn2)c1`, the Potency result was “inactive”.

Take `Cn1c(=O)c(-c2cc(F)cc(F)c2)nc2cnc(Oc3ccccc3)nc21`: the Potency entry is “inactive”.

`CNc1nc(-c2ccccc2Cl)nc2ccccc12`: the Potency result was “inactive”.

On to `O=C(O)C1CCN(c2ncnc3ccc(-c4ccccc4C(F)(F)F)cc23)CC1`, for which the Potency result is “inactive”.

For `CC(=O)NCCNc1nc(-c2ccccc2Cl)nc2ccccc12`, the Potency entry is “inactive”.

As for `CN(C)c1ccc(-c2cncnc2NCc2cccs2)cc1`, the Potency result was “inactive”.

In the case of `O=c1c(-c2ccc(F)cc2)nc2cnc(N3CCOCC3)nc2n1C[C@H]1CCCO1`, the Potency entry was “inactive”.

For the molecule `Cc1cccc(CNc2ncncc2-c2cccc(C#N)c2)c1`, the Potency result is “inactive”.

Turning to `COc1ccc(Oc2ncc3nc(-c4ccc(OC)cc4)c(=O)n(Cc4cccs4)c3n2)cc1`, the Potency result is “inactive”.

On to `Cc1cccc(CNc2ncncc2-c2ccc3c(c2)OCO3)c1`, for which the Potency result is “inactive”.

With `N#CCCn1c(=O)cnc2cnc(N3CCOCC3)nc21`, the Potency entry was “inactive”.

For the molecule `COc1ncc2nc(-c3cccs3)c(=O)n(-c3ccccc3)c2n1`, the Potency result is “inactive”.

As to `COc1ccc2[nH]cc(CCNc3cc(-c4ccccc4C(F)(F)F)ncn3)c2c1`, the Potency result was “inactive”.

In the case of `Cc1nc2cnc(Oc3cccc(Cl)c3)nc2n(CCC#N)c1=O`, the Potency result is “inactive”.

As to `COc1ncc2ncc(=O)n(C)c2n1`, the Potency entry is “inactive”.

Turning to `c1ccc2c(-n3ccnc3)nc(-c3ccoc3)nc2c1`, the Potency result was “inactive”.

Consider `COc1cccc(-c2nccc(-n3ccnc3)n2)c1`, for which the Potency entry is “inactive”.

Take `CN(C)c1ccc(-c2cc(-n3ccnc3)ncn2)cc1`: the Potency result was “inactive”.
